The values below come from publication PMC6212790, “How bacterial xenogeneic silencer rok distinguishes foreign from self DNA in its resident genome”.

In all, about 33,000 sequences were measured (“e-score”: median about -0.038, highest 2% from about 0.33 on). Shown is part of a subset that was picked to be rich in the highest values.

This assay has as its target T1, GST-Rok-C97-191 (Bacillus subtilis subsp. subtilis str. …, UniProt O34857 97-191).
T1 sequence: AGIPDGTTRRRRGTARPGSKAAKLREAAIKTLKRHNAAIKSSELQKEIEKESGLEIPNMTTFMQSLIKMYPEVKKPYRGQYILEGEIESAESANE
Description: protein binding microarray; Rok is a gene silencer of Bacillus subtilis; high values mean tight binding. The note with it: protein: recombinant; tags: GST (pTH5325, pDEST15-Magic modified); dsDNA, one strand shown. A digest of the protocol: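 Every oligonucleotide joins a 25-mer constant primer to a 35-mer variable part drawn from a de Bruijn sequence of order 10, so each non-palindromic 8-mer appears at least 32 times and each palindromic 8-mer 16 times. The preference for every 8-mer is reported as a unitless, rank-based enrichment score (E-score). This score spans 0.5 for the most favored 8-mer to −0.5 for the most disfavored.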
Regarding GATAGATC, the binding signal was 0.268 E-score.

As to GTATTCGA, the binding signal is 0.15 E-score. With AATATAGG, the binding signal turned out to be 0.0639 E-score. For AATTAATA the value was 0.305 E-score; for AAGATATC, 0.2 E-score; for CCATTAAA, -0.149 E-score. The value for GCTAGGTA was 0.145 E-score; that for CTGTACCA was -0.0649 E-score; that for ACAGTAGT was 0.258 E-score. As to CGTGGTCA, the binding signal was -0.0431 E-score.

For the sequence ATAACTAA, the binding signal is 0.249 E-score. Consider CAACAGTA, for which the binding signal worked out at 0.315 E-score. As to TGTAGAAA, the binding signal amounted to 0.35 E-score. For TCGTTTAA the value was 0.00225 E-score; for CAACAAGA, -0.163 E-score. For CGTCCCAA the value was -0.181 E-score; for CCTAGCTA, 0.144 E-score. For CAAACTCC the value was -0.063 E-score; for CTAAAATA, 0.295 E-score; for CCAAACCA, -0.102 E-score. As for TATGTACA, the binding signal was determined as 0.345 E-score. For TAAAAAAA the value was 0.328 E-score.

As to ATTATATG, the binding signal was 0.223 E-score.

Turning to CGTGGTAG, the binding signal was 0.206 E-score. As to CTATAGAA, the binding signal is 0.283 E-score. The value for ATATATAG was 0.379 E-score. The value for TATATAAA was 0.394 E-score.

For TGATATAA, the binding signal is 0.309 E-score. Take ATAAGAAG: the binding signal turned out to be 0.0784 E-score. CGATAGTC: the binding signal turned out to be -0.0434 E-score. Consider GCGATGCC, for which the binding signal came out at -0.131 E-score. The value for AAGTAGTA was 0.358 E-score; that for GATTGCTA was 0.18 E-score. For ATATAATA the value was 0.446 E-score; for ATAGTTGA, 0.215 E-score; for AGAACGCC, 0.0453 E-score.

For GGCTATCA, the binding signal was determined as -0.0497 E-score. The value for ATTTTATC was 0.328 E-score. AAAGCCAT: the binding signal is -0.088 E-score.

For the sequence GACTCTCA, the binding signal stood at -0.0851 E-score. For CACATCTA the value was 0.151 E-score; for AGCGTTTG, 0.0655 E-score; for GCTAACAC, -0.0971 E-score. With ACTAGTAT, the binding signal amounted to 0.409 E-score.

As for GGTTATTA, the binding signal turned out to be 0.0524 E-score. For AGTGTAGG the value was 0.0625 E-score; for CTAGACCA, -0.196 E-score; for CAGGCGCC, -0.149 E-score.

For the sequence CGACTTGA, the binding signal is 0.0696 E-score. The value for ATGCCCAC was -0.129 E-score. For GAACCTAC the value was 0.198 E-score; for ATTAGAAA, 0.282 E-score. The value for TAGTAAAA was 0.37 E-score.

Take ACGTACTC: the binding signal was determined as 0.0226 E-score. The value for ATATAGCA was 0.3 E-score.

As for ATACAGTA, the binding signal was determined as 0.385 E-score. Consider TACGTATA, for which the binding signal was found to be 0.349 E-score. For CTCTATTC the value was -0.103 E-score. The value for AGAGGCAA was -0.195 E-score; that for CATAGCTA was 0.304 E-score. For GTACTAAA the value was 0.329 E-score; for AACTAGCC, 0.107 E-score; for ACGACTTC, 0.0725 E-score.

Regarding CTCGGGAC, the binding signal was -0.0122 E-score. Take CTATATCA: the binding signal came out at 0.185 E-score. For GCTACTCA the value was 0.0267 E-score; for AGTTGCCA, 0.0801 E-score; for ATTATGTA, 0.354 E-score. The value for ACATTCGA was 0.071 E-score; that for TAACTATA was 0.347 E-score; that for ATATAAAG was 0.135 E-score. Consider TAATTAGA, for which the binding signal is 0.324 E-score.

For ATAAACTC, the binding signal was 0.173 E-score. The value for AGGTCCTC was -0.0779 E-score; that for ATAGATAT was 0.415 E-score. The value for GTATAAAA was 0.32 E-score. The value for GAAATCTC was 0.209 E-score; that for GACACTGC was -0.137 E-score; that for GGACGTCC was -0.0863 E-score. Consider GATCTATA, for which the binding signal is 0.305 E-score. For AGGTCACA, the binding signal was -0.186 E-score. For ACACGTGT the value was 0.00499 E-score; for TAAATAAA, 0.162 E-score; for CATAACGC, 0.0154 E-score.

In the case of GTATTGTA, the binding signal is 0.212 E-score. In the case of ATGGTAGG, the binding signal came to 0.278 E-score. For GAAATGTA the value was 0.329 E-score; for AAATTATG, 0.224 E-score. For CACGGGCA the value was -0.13 E-score. The value for CTAAAAAA was 0.168 E-score; that for ATTCGACC was -0.138 E-score; that for AAACAAGA was 0.025 E-score.

On to ACTGAAGG, for which the binding signal was -0.0541 E-score. For AAGCTGCC the value was -0.171 E-score; for GGTTCCGA, 0.0637 E-score; for CATCTACG, -0.0119 E-score. With GTTATGCA, the binding signal was found to be 0.256 E-score. Regarding GTCCTAGA, the binding signal was -0.199 E-score. Turning to AATTTGTA, the binding signal stood at 0.346 E-score. For the sequence TAACTCCA, the binding signal was 0.0761 E-score. As for ACATACTA, the binding signal stood at 0.305 E-score. For CAAATACC the value was 0.114 E-score; for AATTGTTA, 0.234 E-score; for ACGCATTA, 0.134 E-score.

For CTTCTATC, the binding signal came out at 0.241 E-score.

On to AAATCTAG, for which the binding signal was determined as 0.352 E-score. For CCCTTCGC the value was -0.198 E-score; for CTACCCGC, -0.0513 E-score. In the case of TTATCCAA, the binding signal stood at 0.108 E-score. For AATATATT the value was 0.417 E-score; for GGTATTTA, 0.342 E-score; for TATAACGA, 0.336 E-score.

With CGAGTTTC, the binding signal was 0.049 E-score.

Consider AGAAACTC, for which the binding signal came out at 0.0994 E-score. For CAGCATGA the value was -0.0331 E-score. The value for CGGTAGAC was -0.0972 E-score; that for AACCATAA was 0.0116 E-score. The value for GAGCTAGC was 0.0567 E-score; that for GAATATTA was 0.2 E-score. For ATTTTATA, the binding signal worked out at 0.385 E-score. The value for ATGTTTAC was 0.00161 E-score; that for AGTATCTC was 0.185 E-score. In the case of AAGTAGAC, the binding signal was 0.021 E-score. Turning to CAAATTAG, the binding signal amounted to 0.044 E-score. GGCTTGAA: the binding signal is -0.105 E-score. In the case of ACCCATGC, the binding signal was determined as -0.182 E-score. The value for GCAGCAAC was -0.161 E-score; that for CATGACTC was 0.0199 E-score. As to GAGGTAGC, the binding signal was -0.122 E-score. Consider ATATTTGC, for which the binding signal is 0.295 E-score.

Consider ATATACAG, for which the binding signal was 0.317 E-score. For the sequence CGTAGTAC, the binding signal was 0.186 E-score. In the case of ATGTAGAA, the binding signal was 0.38 E-score. For TTAAAAAA the value was -0.0566 E-score. As for GATTTGTA, the binding signal is 0.176 E-score. With ACAAATAT, the binding signal is 0.337 E-score. The value for ATACTTAA was 0.00261 E-score; that for CGCGATTA was 0.0183 E-score. The value for CTACATAC was 0.274 E-score; that for GATACATA was 0.377 E-score. For GGAATGGA the value was -0.114 E-score; for CGAAAGAC, -0.0876 E-score. CCACATAC: the binding signal amounted to 0.16 E-score. For CGACCAGC the value was -0.129 E-score; for ACTGCACC, 0.128 E-score.

AACATCCT: the binding signal is 0.0847 E-score. For CAAATGGC the value was 0.0931 E-score; for ACTACCAG, 0.213 E-score; for AAGTGCGG, 0.009 E-score. The value for AAGTAGAT was 0.407 E-score; that for GTAGAAAA was 0.384 E-score. The value for GCCGAATA was 0.0948 E-score; that for GAAACTCC was 0.0382 E-score; that for CTAAGTCA was -0.0334 E-score. For the sequence CTTTTATA, the binding signal is 0.236 E-score. For CCGTAGAA the value was 0.289 E-score. For the sequence ACCTACTG, the binding signal was determined as 0.238 E-score.

Consider ATCTGTAG, for which the binding signal was 0.37 E-score. The value for ATTATACC was 0.228 E-score. The value for TAAAACGA was 0.027 E-score. For AGTAGAGA the value was 0.206 E-score; for ACCGGAAA, -0.1 E-score; for TCCACTCA, -0.127 E-score. On to GATTGTAC, for which the binding signal is 0.365 E-score.

For AGACATTA, the binding signal came out at 0.0762 E-score. For ATATACCA the value was 0.344 E-score.

On to TAAATCGA, for which the binding signal amounted to 0.0722 E-score. The value for CATCCCTA was -0.0266 E-score; that for ACAAACTG was 0.0787 E-score; that for TGCTGGAA was -0.107 E-score. For ATATTTTG the value was 0.237 E-score; for CCGACGTA, -0.0042 E-score.
